Experimental data from PubChem BioAssay (NCI).
Compounds without any hit were thinned out: in the full panel of roughly 83,000, 20% have a hit.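 Interpretation: 100, growth as untreated; towards 0, rising growth inhibition; 0, no net growth; 0 to -100, cell death. Compounds scoring below 10 were considered active.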 A number with no mark means an inactive call. Active and inactive are the calls of the source.

Legend:
Test in all cases: NCI-60 one-dose screen, 48 h (100 = growth as untreated, 0 = no growth, -100 = all killed)
Details in all cases: 10 µM unless noted
SK-MEL-2 melanoma = tested on: SK-MEL-2 melanoma
EKVX NSCLC = tested on: EKVX NSCLC
SN12C renal = tested on: SN12C renal
UO-31 renal = tested on: UO-31 renal
TK-10 renal = tested on: TK-10 renal
ACHN renal = tested on: ACHN renal
CAKI-1 renal = tested on: CAKI-1 renal
A498 renal = tested on: A498 renal
CCRF-CEM leukemia = tested on: CCRF-CEM leukemia
MOLT-4 leukemia = tested on: MOLT-4 leukemia

SMILES	growth (SK-MEL-2 melanoma) [%]	growth (EKVX NSCLC) [%]	growth (SN12C renal) [%]	growth (UO-31 renal)	growth (TK-10 renal) [%]	growth (ACHN renal)	growth (CAKI-1 renal) [%]	growth (A498 renal)	growth (CCRF-CEM leukemia)	growth (MOLT-4 leukemia)
COc1ccc(/C(C)=C(\c2ccc(Cl)cc2)c2ccc(OCCN3CCCCC3)cc2)cc1F	64.1	47.7	47.4	11.6%	68.7	59.2%	17.8	76%	31%	23.8%
CSc1nc(N)c(CNC(C)c2ccccc2)c(=O)n1C (stereo not given)	98.9	100	101	80.5%	120	97.9%	107	102%	106%	93.1%
Cc1nn(-c2ccccc2)c2c1C(c1ccc([N+](=O)[O-])cc1)C(C#N)=C(N)O2 (stereo not given)	123	115	101	70.4%	141	108%	115	111%	90.3%	101%
COc1ccc(N=c2nc3sc4cc(Cl)ccc4n3c(N)c2C#N)cc1	58.6	70.8	98.4	64.1%	118	98.2%	69.2	100%	89.2%	37.7%
CCOC(=O)c1nnn(C(Cc2ccccc2Cl)C(=O)OCC)c1C (stereo not given)	107	106	104	89.7%	96.6	104%	90.8	103%	88.5%	94.6%
Cc1ccc(/C(=N\N=C(N)N)c2ccccc2)cc1	71.3	34.3	26.9	24.8%	42.2	20.4%	41.2	20.1%	14%	13.3%
Oc1ccccc1-c1nc2ccccn2c1NCCN1CCOCC1	106	102	97.1	89.9%	94.8	95.3%	86.9	89.5%	94.3%	97.5%
COc1ccc(-n2sc(=O)n(Cc3ccc(COC(=O)C(C)c4ccc(CC(C)C)cc4)cc3)c2=O)cc1 (stereo not given)	89.7	77.4	23.4	-6.91% (active)	10.1	-44.4% (active)	30.9	83.3%	-22.2% (active)	-18.3% (active)
COc1ccc(OC)c(C(=O)Nc2cccc(-c3cc(=O)c4ccccc4o3)c2)c1	98.2	90.5	82.6	95.2%	88	84.7%	79.4	92.4%	86.5%	86.3%
COc1ccc(OC)c(/C=C2\COc3ccc(O)cc3C2=O)c1	100	103	84.1	86.6%	97	78.9%	95.7	100%	5.83% (active)	64.9%
O=C(CCCCCCCn1cc(-c2cccnc2)nn1)Nc1ccccc1-c1ccccc1	87.9	64.9	25.8	62%	84	54.8%	17	83.3%	59.9%	47.4%
CC1(C)CC(=O)c2c(ccc(C(=O)C[C@H](N)CO)c2N)O1	36.8	80	32.6	43.4%	79.4	46.2%	20.3	-16.8% (active)	17.7%	38.5%
Cc1nc(Nc2ccc(N)cc2)c2ccccc2n1	101	101	93.1	81.4%	110	80.1%	91.2	97.3%	86.2%	100%
C[C@@H](C[C@H](CCOCc1cccnc1)c1ccccc1)c1cc2ccccc2o1	89.7	94.2	95.1	75.9%	95.3	93.1%	77.6	101%	94.1%	84.1%
COc1cccc(/C=C2\COc3ccc(O)cc3C2=O)c1OC	96.4	92.8	44.4	58.6%	89.3	54.6%	63.4	90.7%	2.69% (active)	32.9%
CCN(CC)CCOc1ccc(/C(=C(\C)c2ccc(OC)c(F)c2)c2ccc(Cl)cc2)cc1	95.9	96.5	83.5	75.6%	82.6	89.8%	67.2	102%	60.2%	70.8%
c1ccc2c(c1)nc(-n1ccnc1)c1nc3ccccc3n12	88.7	74.1	52.6	46.1%	72.4	32.3%	56	79.7%	78%	74.9%
CNC1(C#N)CCN(Cc2ccccc2)CC1	93.2	90.2	93.9	80.9%	272	101%	72.7	110%	108%	170%
Cn1nnnc1-c1ccc(N)cc1	89	93.8	110	79%	97.3	98.7%	93.2	108%	100%	92.5%
NC(N)=N/N=C(/c1ccccc1)c1ccccc1F	70.5	60	37.1	44%	64.9	41%	35.7	44.9%	-2.22% (active)	22.4%
